According to PubChem BioAssay AID1469 (National Center for Advancing Translational Sciences (NCATS), 2008):
Out of some 280,000 compounds screened, about 180 (0.064%) were called active. The call rests on the fitted dose curve; in most records, active means well fitted inhibition curve with a large enough effect; inconclusive means small, poorly fitted or top-dose-only effect, or effect the other way; inactive means flat fitted curve, though single readings scatter. Shown is part of a subset that was picked to be rich in actives.

Biological target: Thyroid hormone receptor beta (Homo sapiens) (UniProt P10828)
Test: qHTS for Inhibitors of the Interaction of Thyroid Hormone Receptor and Steroid Receptor Coregulator 2; further: nearly all actives have a fitted effect of over 50% in size
Settings: TRbeta-SRC2 peptide binding, fluorescence polarization, receptor liganded with 1 µM T3; series mostly up to 106 µM
How it was run: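 Decrease in fluorescence polarization of 20 nM Texas Red SRC2 coactivator peptide flagged inhibition of its binding to 0.6 uM TRb LBD; 1 uM T3 included, incubation 5 hr, ex 555/em 632 nm.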
Potency means the concentration at half of the fitted maximal effect.

Thyroid hormone receptor beta (Homo sapiens), sequence (P10828 whole entry, looked up): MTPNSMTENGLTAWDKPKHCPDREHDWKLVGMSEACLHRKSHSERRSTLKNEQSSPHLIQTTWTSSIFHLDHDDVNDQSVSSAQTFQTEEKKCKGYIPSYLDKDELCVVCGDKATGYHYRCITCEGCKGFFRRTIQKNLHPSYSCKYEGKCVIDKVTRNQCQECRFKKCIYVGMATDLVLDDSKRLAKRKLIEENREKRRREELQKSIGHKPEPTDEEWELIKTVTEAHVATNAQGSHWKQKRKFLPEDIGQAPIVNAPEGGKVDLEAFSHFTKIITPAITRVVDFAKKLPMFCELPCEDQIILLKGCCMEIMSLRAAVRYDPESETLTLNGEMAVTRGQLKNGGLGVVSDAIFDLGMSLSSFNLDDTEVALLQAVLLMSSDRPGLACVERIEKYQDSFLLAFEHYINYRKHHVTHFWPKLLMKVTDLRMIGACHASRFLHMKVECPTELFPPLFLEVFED

Potency, active:
CN(C)c1ccc(N/C=C/C(=O)C(F)(F)F)cc1 44.7 µM, COCCOC(=O)c1sc(=S)n(CCOC)c1N 39.8 µM

Potency, inactive:
CCOc1cc(-c2nnc(SCC(=O)NC3CCCCC3)nc2-c2ccc(OC)c(OCC)c2)ccc1OC, O=C(C1CCC(Cn2c(=O)c3sccc3n(Cc3ccccc3F)c2=O)CC1)N1CCCCC1 (stereo not drawn), Cc1ccc(C2C=C(c3ccc(Cl)cc3)Nc3nc(NC(=O)CCC(=O)O)nn32)cc1 (stereo not drawn), CCOC(=O)c1c(N)sc(C(C)=O)c1C, O=C(N/N=C/c1c(Cl)[nH]c2ccccc12)c1sc2ccccc2c1Cl, CSc1ccccc1NC(=O)CCS(=O)(=O)c1nc(-c2cccs2)cc(C(F)(F)F)n1, COc1cccc(Cn2c(SCc3ccc(C(=O)N4CCC(C)CC4)cc3)nc3ccncc32)c1, CN1CCN(c2oc(-c3ccc(COc4ccc(Cl)cc4)o3)nc2C#N)CC1, Cc1ccc(OCC(=O)Nc2ccc(Cl)c(-c3nc4ccccc4[nH]3)c2)cc1C, CC1(C)C(=O)N(Br)C(=O)N1Br, Cc1ccc(Nc2nnc(-c3ccc(C)c(S(=O)(=O)N4CCCCC4)c3)c3ccccc23)cc1, CCOc1ccc(-c2cc(C)n3nc(C(=O)Nc4ccc(C)c(C)c4)cc3n2)cc1, COc1cccc(N2CCN(S(=O)(=O)c3cc(Br)cc4c3N(C(=O)C3CC3)CC4)CC2)c1, CC(C)Cn1c(-c2ccc(S(=O)(=O)N3CCOCC3)cc2)csc1=Nc1cc(Cl)ccc1Cl, CC(=O)c1ccc(NC(=O)CSc2c(C(C)C)cnc3c2c(=O)n(C)c(=O)n3C)cc1, COc1ccccc1N1CCN(C(CNC(=O)C(=O)NCc2ccc(C)cc2)c2cccnc2)CC1 (stereo not drawn), CCOc1ccccc1NC(=O)Cn1c2ncccc2c(=O)n1-c1ccc(C)c(C)c1, CCOc1cccc(CC(=O)N2CCc3c([nH]c4ccccc34)C2c2ccc(OC)cc2)c1OCC (stereo not drawn), COc1cccc(NC(=O)CSc2cc(=O)n(C)c3ccc(Cl)cc23)c1, Cc1cccc(Cn2c(SCc3ccc(C(=O)N4CCC(C)CC4)cc3)nc3ccncc32)c1, COc1cccc(-c2cc(C(=O)Nc3ccc(C)cc3)[nH]n2)c1, CCOc1ccc(C2C(=O)N(C3CCCCC3)CC(=O)N2CCC2=CCCCC2)cc1OC (stereo not drawn), COc1ccc(OCCCn2c(C)nc3cc(C)c(C)cc32)cc1, CC1(C)C(=O)N(Cl)C(=O)N1Cl, COc1ccc(N2CCN(C(=O)C3CCCN(C(=O)c4cc5sccc5n4C)C3)CC2)cc1 (stereo not drawn), CCc1c(C(=O)O)c(=O)cnn1-c1ccc(Cl)cc1, COc1ccc(C)cc1NC(=O)C(=O)NCCc1sc(-c2cccc(C)c2)nc1C, COc1ccccc1N1CCN(CCCNC(=O)c2cnn(-c3ccccc3Cl)c2C2CCN(C(=O)OC(C)(C)C)CC2)CC1, COc1ccccc1Nc1c2c(nc3ccc(NC(=O)/C=C/c4cc(OC)c(OC)c(OC)c4)cc13)CCCC2, Cc1cccc(N2CCN(C(=O)c3cc4c(=O)oc5ccccc5c4s3)CC2C)c1 (stereo not drawn), CCCCCCCCCCCCCCCC, CC(=O)Nc1ccc(NC(=O)c2cc3sccc3n2Cc2ccc(F)cc2)cc1, CCCS(=O)(=O)c1c(Nc2ccccc2C)sc(C(=O)c2ccccc2)c1N, Cc1ccc(N)c(S(=O)(=O)O)c1, COc1ccc2c(c1)Cc1sc(NC(=O)c3ccccc3Br)nc1-2, COc1ccc(CC(=O)Nc2nnc3n2CCS3)cc1OC, Cc1ccc(CCNC(=O)c2ccc3c(c2)N(Cc2cc(C)ccc2C)C(=O)c2ccccc2S3=O)cc1 (stereo not drawn), COc1ccc(C2Sc3ccccc3NC3=C2C(=O)c2ccccc23)c(OC)c1OC (stereo not drawn), CCOC(=O)Cn1c(=O)n(-c2ccccc2OC)c2nc(-c3cccc(F)c3)nc(C(N)=O)c21, COc1cc(OC)c(NC(=O)N2CC3CCCN3c3ccccc32)cc1Cl (stereo not drawn), COc1ccc(N=C(C)c2sc3ccccc3c2O)cc1, O=S(=O)(c1ccc2nc(NCc3ccccc3Cl)ccc2c1)N1CCCCC1, Cc1cc(C)c(N)c(Cl)c1, COc1ccc(CCNC(=O)CCCCn2c(=O)c3ccccc3n(Cc3ccccc3)c2=O)cc1OC, CCOc1ccc(OCC)c(NC(=O)CN(c2ccc(C)cc2)S(=O)(=O)c2c(C)n[nH]c2C)c1, CC1CCN(S(=O)(=O)c2ccc3c(ccn3CCC(=O)NCc3ccc(N(C)C)cc3)c2)CC1, CCOc1ccc(C(=O)/C=C/c2cn(CC(O)CN3CCCCCC3)c3ccccc23)cc1 (stereo not drawn), Cc1cccc(N2CCN(c3ccc(C(=O)O)cc3NC(=O)c3ccccc3F)CC2C)c1 (stereo not drawn), COc1cccc(-c2nc(CS(=O)(=O)CC(=O)N3CCN(c4cc(C)ccc4C)CC3)c(C)o2)c1, CCOc1cccc2sc(N3CCN(C(=O)C4CC4)CC3)nc12, Cc1nc2ccn(Cc3cccs3)c(=O)c2cc1C(=O)NCc1ccc(Cl)cc1, COc1ccc(Nc2ncc(C(=O)Nc3cc(C)ccc3OC)c3ccccc23)cc1, COC(=O)c1sc(=S)n(-c2ccc(Cl)cc2)c1C, COc1ccc(C(F)(F)F)cc1NC(=O)c1sc2nc(-c3cccs3)ccc2c1N, COc1ccc(NC(=O)C2CCN(c3ccc(Sc4ccc(C)cc4)nn3)CC2)c(OC)c1, Cc1ccc(S(=O)(=O)c2nc(-c3cccs3)oc2N2CCCCC2)cc1
